Laboratory results reported in PubChem BioAssay (EPA / NIEHS).
Records with an inconclusive call do not appear. Calls of active or inactive are those of the source. The calls were made as follows, unless noted: active = hit-call score of the fitted dose curve at least 0.9, where 1 is the maximum; inactive = score below 0.9.

Experiments:
[1] = read-out: Monocyte Chemoattractant Protein-1 (MCP1), CCL2 (gene 6347); assay: BSK_SAg_MCP1: BioMAP Diversity Plus: SAg Assay for Monocyte Chemoattractant Protein-1 (MCP1) Biomarker Activity (AID 2283090); conditions: primary human HUVEC with PBMC; actives raise or lower the signal
In short: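 Values derive from bidirectional fitting of ELISA-measured MCP1 against DMSO controls. Readings were taken 24 h after dosing human vascular endothelial cells co-cultured with peripheral blood mononuclear cells under superantigen stimulation.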

[2] = read-out: E-selectin (Homo sapiens) (UniProt P16581); assay: BSK_SAg_Eselectin: BioMAP Diversity Plus: SAg Assay for Eselectin Biomarker Activity (AID 2283091); conditions: primary human HUVEC with PBMC; actives raise or lower the signal
In short: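 Endpoint values derive from bidirectional fitting relative to DMSO, using ELISA-measured E-selectin in a human vascular co-culture (umbilical vein endothelium plus PBMC) sampled 24 h after dosing.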

[3] = read-out: Monokine induced gamma interferon (MIG), CXCL9 (gene 4283); assay: BSK_SAg_MIG: BioMAP Diversity Plus: SAg Assay for Monokine induced gamma interferon (MIG) Biomarker Activity (AID 2283092); conditions: primary human HUVEC with PBMC; actives raise or lower the signal
In short: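 Endothelial cells and PBMC were co-cultured, exposed to test chemicals, and sampled 24 h later. MIG was measured by ELISA, and responses were fitted in both directions relative to DMSO.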

[4] = BSK_SAg_PBMCCytotoxicity: PBMC Cytotoxicity Assessment in the BioMAP Diversity Plus: SAg Assay (AID 2283093); conditions: primary human HUVEC with PBMC;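 also: fitted both ways against DMSO so a hit may be loss or gain of signal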;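 as to AC50: PBMC superantigen activated with SEB plus TSST-1 one hour after compound addition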
In short: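 PBMC viability by Alamar Blue reduction, fluorescence read at 546/580 nm after 6 h dye exposure. Cells were dosed 1 h before SEB plus TSST-1 activation (20 ng/mL final each), then held 90 h; endothelial/PBMC human co-culture.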

[5] = read-out: Interleukin-8 (IL8), CXCL8 (gene 3576); assay: BSK_SAg_IL8: BioMAP Diversity Plus: SAg Assay for Interleukin-8 (IL8) Biomarker Activity (AID 2283094); conditions: primary human HUVEC with PBMC; actives raise or lower the signal
In short: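 Primary human endothelial cells with PBMC, exposed 24 h; IL-8 determined by ELISA, analysed bidirectionally relative to DMSO.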

[6] = BSK_SAg_Proliferation: Cell Proliferation Assessment in the BioMAP Diversity Plus: SAg Assay (AID 2283095); conditions: primary human HUVEC with PBMC;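 also: relative cell number as total protein by SRB absorbance in sub-confluent culture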
In short: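 A human primary co-culture of umbilical vein endothelium and blood mononuclear cells receives compound; relative cell number is quantified at 96 h by SRB staining and 560 nm absorbance, with DMSO-referenced bidirectional curve fitting.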

[7] = BSK_SAg_SRB: Viability Assessment in the BioMAP Diversity Plus: SAg Assay (AID 2283096); conditions: primary human HUVEC with PBMC;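 also: cells read one day after compound addition; hits may be either gain or loss of signal compared with DMSO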
In short: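 Compounds were added to a human vascular co-culture of umbilical vein endothelium and PBMC. After 24 h, parallel cultures were fixed with 10% TCA, stained with 0.1% sulforhodamine B and read at 560 nm. Gain or loss of signal was fitted relative to DMSO.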

[8] = biological target: Cytochrome P450 2C19 (Homo sapiens) (UniProt P33261); assay: NVS_ADME_hCYP2C19: NovaScreen (NVS) CYP450-related Enzyme Activity (ADME) Assay for human CYP2C19 (AID 2283113; active = hit-call score of the fitted dose curve at least 0.9, where 1 is the maximum;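 also: potency for inhibition seen as loss of fluorescent signal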)
In short: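 Biochemical CYP2C19 inhibition screen: insect-cell recombinant protein plus fluorescent substrate, 1 h, fluorescence intensity. Acetonitrile defined baseline activity. Single 10 uM concentration in duplicate, with concentration-response follow-up for actives.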

[9] = biological target: Cytochrome P450 3A4 (Homo sapiens) (UniProt P08684); assay: NVS_ADME_hCYP3A4: NovaScreen (NVS) CYP450-related Enzyme Activity (ADME) Assay for human CYP3A4 (AID 2283110; active = hit-call score of the fitted dose curve at least 0.9, where 1 is the maximum)
Chain of Cytochrome P450 3A4 (Homo sapiens) (P08684 whole entry, looked up): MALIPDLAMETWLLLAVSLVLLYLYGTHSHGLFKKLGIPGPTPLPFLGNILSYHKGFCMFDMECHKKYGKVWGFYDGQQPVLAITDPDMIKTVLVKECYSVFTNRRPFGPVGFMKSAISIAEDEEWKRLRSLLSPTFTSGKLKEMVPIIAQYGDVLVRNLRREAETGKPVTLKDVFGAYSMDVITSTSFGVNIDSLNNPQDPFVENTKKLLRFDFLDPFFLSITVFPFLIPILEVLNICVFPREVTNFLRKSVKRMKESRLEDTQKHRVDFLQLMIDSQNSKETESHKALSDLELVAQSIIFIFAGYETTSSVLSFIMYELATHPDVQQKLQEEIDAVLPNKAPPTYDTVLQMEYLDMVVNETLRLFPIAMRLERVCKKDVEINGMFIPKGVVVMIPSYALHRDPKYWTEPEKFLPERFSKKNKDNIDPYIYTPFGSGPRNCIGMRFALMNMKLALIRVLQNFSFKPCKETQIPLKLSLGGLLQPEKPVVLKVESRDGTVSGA
In short: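 Recombinant CYP3A4 from insect cells, fluorescence enzyme read-out, 0.33 h after chemical addition. Acetonitrile = negative control/baseline. Primary HTS: 10 uM in duplicate; actives re-tested in concentration series.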

[10] = biological target: human CYP19A1, CYP19A1 (gene 1588) (UniProt P11511); assay: NVS_ADME_hCYP19A1: NovaScreen (NVS) CYP450-related Enzyme Activity (ADME) Assay for human CYP19A1 (AID 2283098; active = hit-call score of the fitted dose curve at least 0.9, where 1 is the maximum)
Chain of human CYP19A1, CYP19A1 (gene 1588) (P11511 whole entry, looked up): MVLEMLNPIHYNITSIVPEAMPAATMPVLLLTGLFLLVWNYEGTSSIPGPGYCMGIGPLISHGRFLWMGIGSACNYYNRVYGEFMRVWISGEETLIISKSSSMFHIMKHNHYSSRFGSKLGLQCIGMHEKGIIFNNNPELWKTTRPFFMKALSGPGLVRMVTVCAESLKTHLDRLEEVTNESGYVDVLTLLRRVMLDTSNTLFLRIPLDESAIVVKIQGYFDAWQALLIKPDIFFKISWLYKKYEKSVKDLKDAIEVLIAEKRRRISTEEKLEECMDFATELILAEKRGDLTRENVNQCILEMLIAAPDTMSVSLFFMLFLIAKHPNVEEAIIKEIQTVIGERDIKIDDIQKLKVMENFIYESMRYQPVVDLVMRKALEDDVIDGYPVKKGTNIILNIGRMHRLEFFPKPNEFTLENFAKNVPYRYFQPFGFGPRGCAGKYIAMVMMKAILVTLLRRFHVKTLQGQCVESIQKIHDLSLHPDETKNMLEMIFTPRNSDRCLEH
In short: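 Fluorescence intensity read-out; activity taken as signal loss relative to acetonitrile vehicle. Extracted enzyme, specific substrate, no cells, 0.5 h exposure. Duplicate single-point screen at 10 uM, then concentration–response follow-up for actives.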

[11] = biological target: human CYP2B6, CYP2B6 (gene 1555) (UniProt P20813); assay: NVS_ADME_hCYP2B6: NovaScreen (NVS) CYP450-related Enzyme Activity (ADME) Assay for human CYP2B6 (AID 2283101; active = hit-call score of the fitted dose curve at least 0.9, where 1 is the maximum)
Chain of human CYP2B6, CYP2B6 (gene 1555) (P20813 whole entry, looked up): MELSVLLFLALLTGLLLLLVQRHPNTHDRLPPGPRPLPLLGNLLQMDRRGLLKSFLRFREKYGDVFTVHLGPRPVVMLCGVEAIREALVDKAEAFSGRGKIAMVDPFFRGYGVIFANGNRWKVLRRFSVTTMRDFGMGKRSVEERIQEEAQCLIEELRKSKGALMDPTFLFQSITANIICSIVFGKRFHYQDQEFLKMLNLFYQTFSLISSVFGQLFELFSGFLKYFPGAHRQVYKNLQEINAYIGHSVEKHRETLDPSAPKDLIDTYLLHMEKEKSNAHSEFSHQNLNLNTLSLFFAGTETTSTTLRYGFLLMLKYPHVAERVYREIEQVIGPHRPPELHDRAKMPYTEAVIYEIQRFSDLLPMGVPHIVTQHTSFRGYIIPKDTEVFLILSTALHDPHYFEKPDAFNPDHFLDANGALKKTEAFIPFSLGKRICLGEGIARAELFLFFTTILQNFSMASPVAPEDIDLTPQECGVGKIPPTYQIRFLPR
In short: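 Cell-free recombinant enzyme assay with a fluorogenic substrate; fluorescence intensity read 1 hour after dosing. Loss of signal relative to acetonitrile negative control indicates inhibition. Primary screen run in duplicate at 10 uM, actives then tested in concentration series.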

[12] = biological target: human CYP1A2, CYP1A2 (gene 1544) (UniProt P05177); assay: NVS_ADME_hCYP1A2: NovaScreen (NVS) CYP450-related Enzyme Activity (ADME) Assay for human CYP1A2 (AID 2283102; active = hit-call score of the fitted dose curve at least 0.9, where 1 is the maximum;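 also: potency for inhibition since loss of fluorescence marks reduced CYP1A2 activity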)
Chain of human CYP1A2, CYP1A2 (gene 1544) (P05177 whole entry, looked up): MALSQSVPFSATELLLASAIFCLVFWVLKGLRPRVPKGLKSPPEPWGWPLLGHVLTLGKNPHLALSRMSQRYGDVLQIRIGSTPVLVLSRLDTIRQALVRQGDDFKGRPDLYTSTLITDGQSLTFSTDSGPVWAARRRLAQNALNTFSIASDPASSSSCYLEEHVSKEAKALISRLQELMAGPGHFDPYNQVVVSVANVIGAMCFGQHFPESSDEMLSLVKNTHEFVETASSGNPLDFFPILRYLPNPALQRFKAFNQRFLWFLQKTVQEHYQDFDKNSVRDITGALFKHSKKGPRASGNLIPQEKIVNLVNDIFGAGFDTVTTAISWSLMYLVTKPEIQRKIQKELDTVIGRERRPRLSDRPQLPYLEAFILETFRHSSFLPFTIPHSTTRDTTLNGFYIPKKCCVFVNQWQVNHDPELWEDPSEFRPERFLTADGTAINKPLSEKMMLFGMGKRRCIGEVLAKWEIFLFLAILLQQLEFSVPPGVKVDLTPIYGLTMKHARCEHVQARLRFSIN
In short: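 Inhibition scored as decrease in fluorescent product versus acetonitrile negative control. Enzyme: insect-cell recombinant human CYP1A2, substrate-specific, cell-free. Reading at 0.5 h; 10 uM duplicate initial screen with positive and negative controls on every plate.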

[13] = biological target: human CYP2C9, CYP2C9 (gene 1559) (UniProt P11712); assay: NVS_ADME_hCYP2C9: NovaScreen (NVS) CYP450-related Enzyme Activity (ADME) Assay for human CYP2C9 (AID 2283108; active = hit-call score of the fitted dose curve at least 0.9, where 1 is the maximum)
Chain of human CYP2C9, CYP2C9 (gene 1559) (P11712 whole entry, looked up): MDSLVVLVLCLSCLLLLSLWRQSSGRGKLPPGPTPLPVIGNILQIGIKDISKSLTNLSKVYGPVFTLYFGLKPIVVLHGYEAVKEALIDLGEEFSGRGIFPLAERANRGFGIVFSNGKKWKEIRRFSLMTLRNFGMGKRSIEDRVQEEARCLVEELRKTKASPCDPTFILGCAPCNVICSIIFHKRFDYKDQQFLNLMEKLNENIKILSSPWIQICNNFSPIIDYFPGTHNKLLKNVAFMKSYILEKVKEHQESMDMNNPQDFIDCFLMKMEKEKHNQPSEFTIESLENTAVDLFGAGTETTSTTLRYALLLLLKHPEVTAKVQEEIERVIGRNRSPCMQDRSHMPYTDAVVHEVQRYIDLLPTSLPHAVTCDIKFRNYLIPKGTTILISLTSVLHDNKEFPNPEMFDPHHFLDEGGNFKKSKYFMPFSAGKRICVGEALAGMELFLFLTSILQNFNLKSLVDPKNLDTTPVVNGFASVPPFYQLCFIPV
In short: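 Recombinant human CYP2C9 expressed in SF9 cells, fluorogenic substrate, fluorescence read 0.75 h after dosing. Chemicals first run in duplicate at 10 uM, with actives followed in concentration series; loss of signal versus acetonitrile baseline.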

[14] = biological target: human AKT serine/threonine Kinase 1 (AKT1), AKT1 (gene 207) (UniProt P31749); assay: NVS_ENZ_hAKT1: NovaScreen (NVS) Enzymatic Assay for human AKT serine/threonine Kinase 1 (AKT1) (AID 2283138; active = hit-call score of the fitted dose curve at least 0.9, where 1 is the maximum)
Chain of human AKT serine/threonine Kinase 1 (AKT1), AKT1 (gene 207) (P31749 whole entry, looked up): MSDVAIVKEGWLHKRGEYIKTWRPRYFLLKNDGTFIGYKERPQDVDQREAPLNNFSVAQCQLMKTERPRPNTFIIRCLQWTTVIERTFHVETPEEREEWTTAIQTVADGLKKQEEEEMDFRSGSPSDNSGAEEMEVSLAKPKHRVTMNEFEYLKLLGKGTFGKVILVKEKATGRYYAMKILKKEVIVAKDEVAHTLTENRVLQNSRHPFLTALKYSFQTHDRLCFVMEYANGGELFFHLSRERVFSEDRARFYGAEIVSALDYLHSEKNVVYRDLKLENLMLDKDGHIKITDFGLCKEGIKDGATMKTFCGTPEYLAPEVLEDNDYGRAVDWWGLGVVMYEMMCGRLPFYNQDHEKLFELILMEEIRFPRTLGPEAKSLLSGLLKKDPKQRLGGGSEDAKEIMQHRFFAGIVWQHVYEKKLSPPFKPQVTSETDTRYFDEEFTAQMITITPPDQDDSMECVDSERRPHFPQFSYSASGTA
In short: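 A biochemical assay with recombinant enzyme and specific substrate, read by fluorescence intensity with mobility-shift separation 1 hour after dosing. Actives from 25 uM duplicate screening were titrated up to 50 uM against DMSO baseline.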

[15] = biological target: human CYP2D6, CYP2D6 (gene 1565) (UniProt P10635); assay: NVS_ADME_hCYP2D6: NovaScreen (NVS) CYP450-related Enzyme Activity (ADME) Assay for human CYP2D6 (AID 2283107; active = hit-call score of the fitted dose curve at least 0.9, where 1 is the maximum)
Chain of human CYP2D6, CYP2D6 (gene 1565) (P10635 whole entry, looked up): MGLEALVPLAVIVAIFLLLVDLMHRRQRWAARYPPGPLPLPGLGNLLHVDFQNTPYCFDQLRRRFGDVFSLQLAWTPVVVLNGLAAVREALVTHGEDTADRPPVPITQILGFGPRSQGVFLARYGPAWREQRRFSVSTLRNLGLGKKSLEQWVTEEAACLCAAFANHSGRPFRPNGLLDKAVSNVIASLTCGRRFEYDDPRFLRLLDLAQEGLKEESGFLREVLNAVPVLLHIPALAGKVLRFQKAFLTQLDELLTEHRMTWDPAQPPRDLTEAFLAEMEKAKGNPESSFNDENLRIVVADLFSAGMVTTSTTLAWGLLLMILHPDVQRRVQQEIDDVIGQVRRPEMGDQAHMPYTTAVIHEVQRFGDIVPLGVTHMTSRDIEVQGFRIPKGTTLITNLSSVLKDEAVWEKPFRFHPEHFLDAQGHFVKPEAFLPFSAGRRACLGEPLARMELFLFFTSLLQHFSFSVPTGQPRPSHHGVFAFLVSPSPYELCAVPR
In short: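 Biochemical fluorescence assay, insect-cell-derived enzyme. Read at 1 h; inhibition taken from loss of signal against acetonitrile. Screened at 10 uM in duplicate, with concentration series for actives.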

[16] = biological target: human CYP2A6, CYP2A6 (gene 1548) (UniProt P11509); assay: NVS_ADME_hCYP2A6: NovaScreen (NVS) CYP450-related Enzyme Activity (ADME) Assay for human CYP2A6 (AID 2283099; active = hit-call score of the fitted dose curve at least 0.9, where 1 is the maximum)
In short: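 Loss of fluorescence signal relative to acetonitrile vehicle reported CYP2A6 inhibition in a cell-free system using insect-cell-derived enzyme. Readings were taken at 0.5 h; top concentration in follow-up dose series was 20 uM.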

[17] = biological target: human CYP1A1, CYP1A1 (gene 1543) (UniProt P04798); assay: NVS_ADME_hCYP1A1: NovaScreen (NVS) CYP450-related Enzyme Activity (ADME) Assay for human CYP1A1 (AID 2283100; active = hit-call score of the fitted dose curve at least 0.9, where 1 is the maximum)
Chain of human CYP1A1, CYP1A1 (gene 1543) (P04798 whole entry, looked up): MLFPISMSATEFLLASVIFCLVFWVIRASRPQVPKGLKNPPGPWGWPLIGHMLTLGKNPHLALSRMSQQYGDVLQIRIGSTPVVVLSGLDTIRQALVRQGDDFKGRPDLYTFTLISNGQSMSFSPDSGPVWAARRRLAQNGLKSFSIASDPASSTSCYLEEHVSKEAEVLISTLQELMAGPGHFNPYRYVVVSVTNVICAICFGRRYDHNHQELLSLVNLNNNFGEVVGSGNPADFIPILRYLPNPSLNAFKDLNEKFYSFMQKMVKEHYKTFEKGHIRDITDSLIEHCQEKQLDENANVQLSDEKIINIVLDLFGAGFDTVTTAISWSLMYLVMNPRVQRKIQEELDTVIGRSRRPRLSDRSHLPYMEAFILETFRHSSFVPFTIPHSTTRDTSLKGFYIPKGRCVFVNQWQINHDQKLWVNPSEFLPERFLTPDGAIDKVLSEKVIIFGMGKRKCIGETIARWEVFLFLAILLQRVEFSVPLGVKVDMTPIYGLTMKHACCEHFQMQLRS
In short: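 Inhibition of recombinant CYP1A1 turnover was assessed fluorometrically in a biochemical format 1 h after compound exposure. Testing began at 10 uM in duplicate and progressed to concentration series reaching 20 uM, with on-plate positive and negative controls.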

[18] = biological target: human Acid Phosphatase 1 (ACP1), ACP1 (gene 52) (UniProt P24666); assay: NVS_ENZ_hACP1: NovaScreen (NVS) Enzymatic Assay for human Acid Phosphatase 1 (ACP1) (AID 2283136; active = hit-call score of the fitted dose curve at least 0.9, where 1 is the maximum)
Chain of human Acid Phosphatase 1 (ACP1), ACP1 (gene 52) (P24666 whole entry, looked up): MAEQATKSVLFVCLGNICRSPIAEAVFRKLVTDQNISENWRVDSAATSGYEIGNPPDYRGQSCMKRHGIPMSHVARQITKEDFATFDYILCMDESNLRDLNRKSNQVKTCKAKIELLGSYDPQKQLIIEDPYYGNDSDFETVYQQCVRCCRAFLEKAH
In short: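 Cell-free fluorescence read-out of phosphatase activity, substrate and product separated by mobility shift, taken 1.5 h after compound addition; protein produced in Sf9. Single 25 uM duplicate screen, followed by concentration series for actives, scored as signal loss relative to DMSO.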

Measured: AC50

Chain of E-selectin (Homo sapiens) (P16581 whole entry, looked up): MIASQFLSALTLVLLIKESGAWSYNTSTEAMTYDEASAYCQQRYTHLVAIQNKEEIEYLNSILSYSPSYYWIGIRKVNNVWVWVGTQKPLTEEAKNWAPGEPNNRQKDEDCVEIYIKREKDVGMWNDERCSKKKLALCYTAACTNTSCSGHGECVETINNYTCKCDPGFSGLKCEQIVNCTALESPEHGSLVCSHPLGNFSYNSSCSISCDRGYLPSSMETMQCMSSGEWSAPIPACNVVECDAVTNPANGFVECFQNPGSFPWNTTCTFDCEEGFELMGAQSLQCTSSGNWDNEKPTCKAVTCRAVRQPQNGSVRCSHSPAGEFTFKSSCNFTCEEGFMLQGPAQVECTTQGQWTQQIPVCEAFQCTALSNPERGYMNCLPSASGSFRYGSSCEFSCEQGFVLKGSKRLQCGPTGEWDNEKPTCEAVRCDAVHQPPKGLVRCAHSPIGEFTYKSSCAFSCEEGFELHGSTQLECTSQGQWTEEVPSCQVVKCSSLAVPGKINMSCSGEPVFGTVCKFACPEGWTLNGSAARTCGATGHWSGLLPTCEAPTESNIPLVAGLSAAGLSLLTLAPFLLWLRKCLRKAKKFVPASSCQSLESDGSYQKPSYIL

CCCCCCOC(=O)CC(CC(=O)OCCCCCC)(OC(=O)CCC)C(=O)OCCCCCC
active: [4] 4.11 µM | [6] 9.76 µM | [8] 2.71 µM
inactive: [1] | [2] | [3] | [5] | [7]

OC(CCl)CCl
inactive: [1] | [2] | [3] | [4] | [5] | [6] | [7]

COc1cc(C(C)C)c2c(c1)S(=O)(=O)N(COc1cc(=O)n3cccc(OCCN4CCCCC4)c3n1)C2=O
inactive: [3] | [4] | [7]
active: [1] 5 µM | [2] 5 µM | [6] 7.69 µM | [9] 0.9 µM

OC(O)(C(F)C(O)(O)C(F)(F)F)C(F)(F)F
inactive: [2] | [3] | [4] | [5] | [7]
active: [6] 30 µM

CCN(CC)C(=S)SSC(=S)N(CC)CC
active: [1] 28.4 µM | [2] 32.6 µM | [3] 36.3 µM | [4] 20 µM | [5] 32.5 µM | [6] 6.07 µM | [7] 30.8 µM | [11] 0.405 µM | [12] 1.2 µM | [13] 3.12 µM
inactive: [10]

C[C@@H](Oc1ccc(CNC(=O)c2cccnc2Oc2ccc3c(c2)OCO3)c(F)c1)C(=O)O
inactive: [2] | [3] | [4] | [5] | [6] | [7]

FC(F)=C(F)C(F)(F)C(F)(F)C(F)(F)C(F)(F)C(F)(F)C(F)(F)F
inactive: [1] | [2] | [3] | [4] | [5] | [6] | [7]

OCC(CO)(CO)CO
inactive: [2] | [3] | [4] | [5] | [6] | [7]

NCC(F)(F)C(F)(F)C(F)(F)C(F)(F)F
inactive: [2] | [3] | [4] | [5] | [6] | [7]

OCCOCCOCCO
inactive: [1] | [2] | [3] | [4] | [5] | [6] | [7] | [9]

O=c1[nH]cnc2c1ncn2[C@H]1CC[C@@H](CO)O1
inactive: [1] | [2] | [3] | [4] | [5] | [6] | [7] | [14]

C[Si](C)(C)C(F)(F)C(F)(F)C(F)(F)F
inactive: [2] | [3] | [4] | [5] | [6] | [7]

O=C(O)c1cccc(C(=O)O)c1
inactive: [2] | [3] | [4] | [5] | [6] | [7]

CCCC(CCC)C(=O)O
inactive: [2] | [3] | [4] | [5] | [6] | [7] | [10] | [14]
active: [8] 10 µM

CCn1nc(C)c2c1C(=O)NCC(c1ccc(O)cc1)=N2
active: [2] 0.435 µM | [6] 20 µM | [15] 6.23 µM
inactive: [3] | [4] | [5] | [7]

CCOC(N)=O
inactive: [2] | [3] | [4] | [5] | [6] | [7]

c1ccc(C(O[C@@H]2CCCN(CCc3ccc4c(c3)OCO4)C2)c2ccccc2)cc1
active: [2] 27.6 µM | [3] 30.9 µM | [4] 28.4 µM | [5] 14.1 µM | [6] 16.3 µM | [7] 24.3 µM | [17] 4.89 µM | [11] 4.4 µM | [12] 5.35 µM | [15] 1.59 µM | [13] 6.98 µM | [8] 5.04 µM
inactive: [16]

CCCCCCCC/C=C\CCCCCCCC(=O)OC[C@@H](O)[C@H]1OC[C@H](O)[C@H]1O
inactive: [2] | [3] | [4] | [5] | [6] | [7] | [14]
active: [13] 16.5 µM

COc1cc2c(c(OC)c1OC)-c1ccc(OC)c(=O)cc1[C@@H](NC(C)=O)CC2
active: [6] 0.34 µM | [7] 0.204 µM
inactive: [2] | [3] | [4] | [5]

Cc1nc(-c2ccccn2)ncc1C(=O)Nn1cc(C)c2cc(F)ccc21
active: [6] 20 µM
inactive: [2] | [3] | [4] | [5] | [7] | [18]
